Where “and” joins values, the source holds several entries; their conditions need not be identical. Equal values may be shown once. The source holds several records for some structures; these can differ, active in one and inactive in another. Calls of active or inactive are those of the source.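 Rule for the calls, unless noted: active = inhibition at or above 50% relative to wild type and mutant plate controls; inactive = inhibition below 50%.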
Columns and labels:
[1] = inhibitors of TNFa-induced NFkB p65 translocation, primary screen, imaging, HUVEC, MLSMR starter and 10KST1 sets (AID 438;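 active = inhibition above 20% together with a positive visual image hit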;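 note: compound added about 3h40 before a 20 min TNFalpha stimulation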;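 for inhibition: signal is the nuclear over cytoplasmic p65 intensity ratio per well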); conditions: HUVEC TNFa-induced p65 nuclear translocation; cell count: measured here: nuclei count (cytotoxicity indicator), at 2.08 µM; inhibition: at 2 µM, stronger effect = higher value, 0% TNFa-plus-vehicle, 100% no-TNFa wells
[2] = reduction of polyQ htt aggregates in cells – imaging, exon1htt(103Q)mCFP cells, high-content imaging, primary screen (AID 483;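 active = visual image review flags a hit and inhibition of aggregation exceeds 20%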;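 note: compound exposure lasted 3 days before fixation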;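 for nuclei count: percent of the per-plate median nuclei count of sample wells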); conditions: exon1htt(103Q)mCFP cell line, aggregate imaging, at 2 µM; inhibition of aggregation: stronger effect = higher value; nuclei count: measured here: cell count, toxicity
[3] = endothelial E-selectin expression blockers – imaging, HUVEC, immunofluorescence, MLSMR starter and 10KST1 sets, primary screen (AID 487;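 active = visually confirmed hit in the image check and inhibition above 20%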;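 for inhibition: signal is fraction of cell area covered by stained E-selectin grains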;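 for nuclei count: 100% = median nuclei count of all wells on the same plate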); conditions: HUVEC TNFalpha-induced E-selectin immunofluorescence imaging, at 2 µM; inhibition: stronger effect = higher value; nuclei count: measured here: cell number, toxicity
[4] = Primary imaging screen for DUSP6 inhibitors that restore phospho-Erk in transfected HeLa cells, chemical complementation (AID 609;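 active = compounds giving at least 50% inhibition in the cell-based MKP-3 phosphatase rescue imaging test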;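 for inhibition: phospho-Erk level distribution per well compared with pooled transfected vehicle control wells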); conditions: HeLa MKP-3 transfected, phospho-Erk imaging KS statistic, at 10 µM, cells stimulated with TPA for 15 min
[5] = biological target: Dual specificity protein phosphatase 6 (Homo sapiens) (UniProt Q16828); test: as above; conditions: HeLa MKP-3 transfected, phospho-Erk imaging KS statistic; at 10 µM; stronger effect = higher value; cells stimulated with TPA for 15 min
[6] = biological target: Voltage-gated potassium channel subunit beta-2 (Rattus norvegicus) (UniProt P62483); test: inhibitors of rat Kvbeta2 reductase activity – biochemical, NADPH fluorescence, primary screen (AID 622;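 active = fluorescence slope higher than the sample average by over 3 SD, cut at about -0.22 in these data, passing the limit was not always enough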;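 note: slope of raw intensity against log time taken from 70 to 1610 s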); conditions: recombinant KvBeta, 4-cyanobenzaldehyde reduction, at 10 µM, stronger effect = higher value
[7] = biological target: Voltage-gated potassium channel subunit beta-2 (Rattus norvegicus) (UniProt P62483); test: enhancers of rat Kvbeta2 NADPH turnover – biochemical, NADPH fluorescence, primary screen (AID 623;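 active = NADPH fluorescence slope more negative than the mean of all samples by about 3 SD, 99.7% confidence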;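 note: fluorescence intensity change per second fitted from 20 to 320 s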); conditions: Recombinant KvBeta, NADPH fluorescence decrease slope, 10 min; at 10 µM; stronger effect = lower value
[8] = biological target: Alpha-2C adrenergic receptor (Homo sapiens) (UniProt P18825); test: compounds altering alpha2C-coupled GIRK flux – cell-based, HEK293 alpha2C/GIRK1/2, thallium flux, primary screen (AID 624;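 active = fluorescence slope after compound addition differing from the mean of all screened samples at 99.7% confidence, in either direction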;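 note: slope of fluorescence ratio to pre-addition baseline per second over 15 to 24 s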); conditions: thallium flux BTC fluorescence, at 10 µM, actives lie on both sides
[9] = inhibitors of larval lipid processing in zebrafish, primary screen, whole organism, PED6 fluorescence, gall bladder and intestine (AID 686;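 active = a full or partial loss of lipid-probe fluorescence in the fish gall bladder, intestine or both, judged by eye; inactive = no fluorescence loss, or compound toxic to the fish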;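 note: larvae 5 to 7 days old with five fish per well; signal comes from phospholipase A2 cleavage of quenched PED6 carried via bile; overnight exposure to compound and PED6 before scoring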); conditions: Zebrafish larvae PED6 lipid processing, fluorescence scoring; screened at 20 µM (by protocol)
[10] = loss of swimming-algae plug formation – whole organism, Chlamydomonas reinhardtii, WT vs cilia-less mutant, absorbance, 96-well, primary screen (AID 463189); conditions: Chlamydomonas reinhardtii gravitaxis, OD600 absorbance, 2 days; at 10 µM; stronger effect = higher value;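 note: 0% = wild type cc124 cells in DMSO and 100% = ciliumless bld1 mutant cells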
[11] = blockers of RIG-like receptor reporter activation – cell-based, Sendai virus stimulus, luciferase, 10K MLSCN set, TLR/RLR signaling modifier project, primary screen (AID 602276;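 active = inhibition at or above 50% at 10 µM; inactive = inhibition below 50%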;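 note: firefly luciferase from ISG56 promoter only with Renilla not read in this screen; 0% = Sendai virus plus DMSO and 100% = medium plus DMSO without virus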); conditions: HEK293 RL24 IRF3 luciferase reporter, at 10 µM, stronger effect = higher value
[12] = TLR3 IRF3 reporter activation blockers – cell-based, poly I:C stimulus, luciferase, 10K MLSCN set, primary screen (AID 602277;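 active = inhibition of the reporter signal at or above 50%; inactive = inhibition below 50%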); conditions: HEK293-TLR3 RL24 IRF3 luciferase reporter, at 10 µM, stronger effect = higher value
[13] = biological target: Muscarinic acetylcholine receptor M4 (Homo sapiens) (UniProt P08173); test: M4-linked GIRK flux change, two-sided – cell-based, HEK293 M4/GIRK, thallium flux, BTC-AM, M4 allosteric agonist project, primary screen (AID 625;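 active = fluorescence slope after compound addition differing from the mean of all tested samples at 99.7% confidence, mostly higher but some lower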;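 note: thallium influx through GIRK channels coupled to M4 in HEK293 cells with BTC-AM dye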); conditions: at 10 µM, actives lie on both sides
[14] = measured here: cell density z-score
[15] = measured here: nuclear c-Myc green intensity z-score
[16] = measured here: nuclear pErk red intensity z-score, stronger effect = higher value

Voltage-gated potassium channel subunit beta-2 (Rattus norvegicus), sequence (P62483 whole entry, looked up): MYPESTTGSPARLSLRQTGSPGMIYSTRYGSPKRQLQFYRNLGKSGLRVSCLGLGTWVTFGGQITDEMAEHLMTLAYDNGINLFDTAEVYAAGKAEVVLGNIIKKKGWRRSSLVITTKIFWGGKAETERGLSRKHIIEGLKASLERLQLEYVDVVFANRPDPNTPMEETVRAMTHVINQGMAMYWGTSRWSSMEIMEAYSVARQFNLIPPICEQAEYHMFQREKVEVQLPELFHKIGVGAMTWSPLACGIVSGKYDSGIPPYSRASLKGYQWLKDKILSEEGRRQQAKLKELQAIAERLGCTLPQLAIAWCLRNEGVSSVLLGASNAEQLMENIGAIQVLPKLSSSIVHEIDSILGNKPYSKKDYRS
Alpha-2C adrenergic receptor (Homo sapiens), sequence (P18825 whole entry, looked up): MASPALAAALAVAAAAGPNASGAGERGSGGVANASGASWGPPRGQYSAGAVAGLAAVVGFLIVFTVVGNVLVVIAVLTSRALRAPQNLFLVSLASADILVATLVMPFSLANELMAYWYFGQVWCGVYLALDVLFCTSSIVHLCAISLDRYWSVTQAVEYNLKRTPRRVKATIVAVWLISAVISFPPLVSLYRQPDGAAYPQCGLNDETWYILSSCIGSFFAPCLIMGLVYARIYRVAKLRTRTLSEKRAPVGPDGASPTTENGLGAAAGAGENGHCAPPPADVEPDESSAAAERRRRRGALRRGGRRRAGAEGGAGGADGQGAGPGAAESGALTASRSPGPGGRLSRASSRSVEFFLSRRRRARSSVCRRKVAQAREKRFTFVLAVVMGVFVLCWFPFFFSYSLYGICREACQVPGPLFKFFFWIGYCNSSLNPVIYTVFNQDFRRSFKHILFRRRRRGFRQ
Dual specificity protein phosphatase 6 (Homo sapiens), sequence (Q16828 whole entry, looked up): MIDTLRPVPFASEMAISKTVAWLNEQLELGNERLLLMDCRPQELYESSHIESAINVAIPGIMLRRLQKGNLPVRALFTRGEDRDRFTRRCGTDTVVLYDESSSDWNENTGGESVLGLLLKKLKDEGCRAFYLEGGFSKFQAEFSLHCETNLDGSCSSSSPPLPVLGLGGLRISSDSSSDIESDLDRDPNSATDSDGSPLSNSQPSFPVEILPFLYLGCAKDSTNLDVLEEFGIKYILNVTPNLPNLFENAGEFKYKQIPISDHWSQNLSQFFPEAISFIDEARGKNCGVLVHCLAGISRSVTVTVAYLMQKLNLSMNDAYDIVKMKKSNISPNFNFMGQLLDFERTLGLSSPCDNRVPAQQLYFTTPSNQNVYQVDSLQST
Muscarinic acetylcholine receptor M4 (Homo sapiens), sequence (P08173 whole entry, looked up): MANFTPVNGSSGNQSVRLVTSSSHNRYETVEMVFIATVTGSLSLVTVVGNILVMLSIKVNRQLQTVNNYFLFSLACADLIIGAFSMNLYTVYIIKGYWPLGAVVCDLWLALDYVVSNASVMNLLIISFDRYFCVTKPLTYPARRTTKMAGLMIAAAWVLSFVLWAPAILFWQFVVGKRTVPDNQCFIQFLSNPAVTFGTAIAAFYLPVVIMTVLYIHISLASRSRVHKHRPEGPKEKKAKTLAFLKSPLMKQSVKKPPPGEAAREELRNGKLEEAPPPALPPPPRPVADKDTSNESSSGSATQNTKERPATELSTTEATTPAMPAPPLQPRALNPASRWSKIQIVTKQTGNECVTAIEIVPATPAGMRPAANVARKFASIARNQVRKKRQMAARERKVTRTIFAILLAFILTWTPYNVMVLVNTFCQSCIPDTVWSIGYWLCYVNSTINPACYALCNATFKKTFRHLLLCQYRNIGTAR

SMILES | cell count [1] | inhibition [1] | inhibition of aggregation [2] | nuclei count [2] [%] | inhibition [3] | nuclei count [3] [%] | z-score [4, 14] | z-score [4, 15] | z-score [4, 16] | inhibition [5] | fluorescence slope [6] | NADPH fluorescence slope [7] | slope [8] | outcome [9] | inhibition [10] | inhibition [11] | inhibition [12] | fluorescence slope [13]
CC(C)(S)[C@@H](N)C(=O)O | 657 | -4.4% (inactive) | -5.6% (inactive) | 105 | -120% (inactive) | 138 | 1.21 | -0.53 | -0.44 | 3.45% (inactive) | -0.482 (inactive) | -4.6e-05 (inactive) | 0.00423 (inactive) | inactive | -3.9% (inactive) | 22.7% (inactive) | 43.2% (inactive) | –
CN1CCN(CCCN2c3ccccc3Sc3ccc(C(F)(F)F)cc32)CC1 | 613 | 4.1% (inactive) | -9.7% (inactive) | 101 | -23.1% (inactive) | 121 | 0.592 | 0.844 | 1.24 | -5.24% (inactive) | -0.437 (inactive) | -1.6e-05 (inactive) | 0.00437 (inactive) | inactive | 35.7% (inactive) and 164% (active) | 18.2% (inactive) | 40.2% (inactive) | –
COc1ccc(CCN2CCC(Nc3nc4ccccc4n3Cc3ccc(F)cc3)CC2)cc1 | 525 | -1.3% (inactive) | -3% (inactive) | 83.3 | -28.6% (inactive) | 107 | -0.393 | 1.49 | 0.359 | 7.39% (inactive) | -0.513 (inactive) | -0.000106 (inactive) | 0.00466 (inactive) | inactive | 133% (active) | -3.81% (inactive) | -23.6% (inactive) | –
COC(=O)c1cc(S(=O)(=O)N2CCOCC2)c(N2CCOCC2)cc1N1CCOCC1 | 427 | -5.9% (inactive) | 5% (inactive) | 118 | -21.7% (inactive) | 129 | -1.77 | -0.115 | 0.265 | -1.75% (inactive) | -0.409 (inactive) | -0.000135 (inactive) | 0.00461 (inactive) | inactive | 23.9% (inactive) | 4.03% (inactive) | 11% (inactive) | –
CCc1ccccc1NC(=O)CSC1=C(C#N)C(c2ccc(O)c(OC)c2)C2=C(CCCC2=O)N1 (configuration not stated) | 554 | -8.4% (inactive) | -29.5% (inactive) | 109 | -146% (inactive) | 137 | -0.0849 | -0.0258 | 0.52 | 13.2% (inactive) | -0.422 (inactive) | -3.5e-05 (inactive) | 0.00571 (inactive) | inactive | 22.1% (inactive) | 18.6% (inactive) | 20% (inactive) | –
CCCSc1ccc2nc(NC(=O)OC)[nH]c2c1 | 574 | 3% (inactive) | -22.3% (inactive) | 15.7 | -115% (inactive) | 123 | 0.0938 | 0.921 | 0.811 | -5.24% (inactive) | -0.486 (inactive) | -8.1e-05 (inactive) | 0.00562 (inactive) | inactive | -13.8% (inactive) | 26.9% (inactive) | -19.4% (inactive) | –
Cn1cc(NC(=O)c2cc(NC(=O)c3cc(NC=O)cn3C)cn2C)cc1C(=O)NCCC(=N)N | 571 | -3.6% (inactive) | -13.8% (inactive) | 96.4 | -15.4% (inactive) | 95.1 | -1.3 | 0.0863 | -0.177 | -0.493% (inactive) | -0.499 (inactive) | -3.2e-05 (inactive) | 0.00517 (inactive) | inactive | -16.5% (inactive) | 19.8% (inactive) | 37.3% (inactive) | –
CCCC1Cc2c(sc3ncnc(N)c23)CO1 (configuration not stated) | 492 | -5.3% (inactive) | -8% (inactive) | 80.5 | -49.3% (inactive) | 139 | -0.574 | -0.569 | 0.241 | -1.98% (inactive) | -0.411 (inactive) | -4.2e-05 (inactive) | 0.00633 (inactive) | inactive | 1.24% (inactive) | -2.55% (inactive) | 5.36% (inactive) | 0.00429 (inactive)
CC(C)N=c1cc2n(-c3ccc(Cl)cc3)c3ccccc3nc-2cc1Nc1ccc(Cl)cc1 | 636 | -2.8% (inactive) | -9.9% (inactive) | 102 | -163% (inactive) | 126 | -0.698 | -0.296 | 0.758 | -0.493% (inactive) | -0.535 (inactive) | -1.6e-05 (inactive) | 0.00125 (inactive) | active; weak signal in gallbladder and intestine | 157% (active) | -7.35% (inactive) | 33.1% (inactive) | –
N#CCc1nc2c3c4c(sc3ncn2n1)CCCC4 | 436 | -7.3% (inactive) | -155% (inactive) | 1.9 | -12.1% (inactive) | 130 | 0.106 | 1.08 | 0.152 | 5.95% (inactive) | -0.413 (inactive) | -4.9e-05 (inactive) | 0.00471 (inactive) | inactive | 0.738% (inactive) | 5.18% (inactive) | -26.2% (inactive) | 0.00496 (inactive)

Source: PubChem BioAssay
